Rows were chosen to be rich in hits. Some 27% of all compounds tested hit in one or more screens of this group.
CYP2C9 inh: inhibitors of human CYP2C9; inhibition, % at 5 µM; hit rate 20% among 96,000; AID 777; CYP2C9 Supersomes, luciferin-H conversion, luminescence;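 active = blocking of liver enzyme CYP2C9 beyond about 50% at 5 µM, limit read from the data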
sEH activator: soluble epoxide hydrolase (human) activation; activation, % at 2 µM; AID 717; purified human sEH enzymatic activity, activator screen; hit rate 0.04% among 91,000; in the data active = activation above about 37%
Target sequence (P34913 whole entry, looked up): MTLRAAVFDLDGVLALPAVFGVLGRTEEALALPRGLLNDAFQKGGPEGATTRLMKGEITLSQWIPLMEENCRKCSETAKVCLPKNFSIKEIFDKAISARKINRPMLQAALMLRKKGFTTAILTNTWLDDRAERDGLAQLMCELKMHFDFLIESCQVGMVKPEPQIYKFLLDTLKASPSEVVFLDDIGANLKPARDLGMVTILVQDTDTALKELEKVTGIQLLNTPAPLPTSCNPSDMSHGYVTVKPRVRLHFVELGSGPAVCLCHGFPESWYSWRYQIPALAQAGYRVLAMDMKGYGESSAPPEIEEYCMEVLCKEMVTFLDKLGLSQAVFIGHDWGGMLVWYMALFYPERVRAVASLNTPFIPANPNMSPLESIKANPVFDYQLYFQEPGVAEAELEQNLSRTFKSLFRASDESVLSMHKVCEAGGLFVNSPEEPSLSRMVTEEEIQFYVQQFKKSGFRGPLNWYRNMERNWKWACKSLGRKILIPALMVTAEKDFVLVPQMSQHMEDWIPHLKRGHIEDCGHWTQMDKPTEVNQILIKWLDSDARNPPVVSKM
sEH inh: inhibitors of human soluble epoxide hydrolase; hit rate 0.34% among 91,000; recombinant human sEH enzymatic activity assay; P34913; inhibition, % at 2 µM; in the data active = inhibition above about 80%
CYP2C19 activ: increases human CYP2C19 enzyme activity. 96,000 tested, under 10 active. AID 1025. activation factor at 5 µM. recombinant CYP2C19, luciferin-H EGE luminescence; hits give high values; 0 = fully inhibited enzyme, 1 = untreated enzyme. P33261;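 active = activation factor of at least 2 at 5 µM in the primary screen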;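 note: 0 = wells with 2.5 mM tranylcypromine and 1 = vehicle-only wells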
CYP2C9 activ: increases human cytochrome P450 2C9 activity; P11712; recombinant CYP2C9, luciferin-H conversion, luminescence; hits give high values; factor 1 = untreated enzyme, 0 = blocked; activation factor at 5 µM; hit rate 1.4% among 96,000;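 active = activation factor of 2 or more for CYP2C9 at a 5 µM dose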;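 note: 0 = sulfaphenazole-blocked wells and 1 = vehicle-only wells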
CYP2C19 inh: inhibitors of human CYP2C19; P33261; CYP2C19 Supersomes, luciferin-H EGE luminescence, 30 min; inhibition, % at 5 µM; hit rate 21% among 96,000; AID 778;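 active = CYP2C19 inhibition above a set limit at 5 µM in the primary screen, cut at about 50% in these data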;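 note: plate controls were negative control wells for no effect and 2.5 mM tranylcypromine positive control for full effect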
* hit, by the source's call.

Results for C=CCn1c(=O)n2ncnc2c2c3c(sc21)CCCC3 ?
CYP2C9 inh: 31; sEH activator: -7; sEH inh: 6; CYP2C19 activ: 0.9; CYP2C9 activ: 0.7; CYP2C19 inh: 13

How did COC(=O)c1cc2sc(Cl)cc2n1CC(=O)N1CCCc2ccccc21 do in these assays?
CYP2C9 inh: 73*; sEH activator: -9; sEH inh: 10; CYP2C19 activ: 0.2; CYP2C9 activ: 0.3; CYP2C19 inh: 83*

How did O=C(c1cccc(F)c1)N1CCN(S(=O)(=O)c2ccc(C(F)(F)F)cc2)CC1 do in these assays?
CYP2C9 inh: 4; sEH activator: -4; sEH inh: 5; CYP2C19 activ: 0.8; CYP2C9 activ: 1; CYP2C19 inh: 25

How did O=C(O)C1CSC2(CCN(Cc3ccccc3)CC2)N1 (stereo not drawn) do in these assays?
sEH activator: -5; sEH inh: 6

Results for CCOc1ccc(N(CC(=O)NCCCOC)S(C)(=O)=O)cc1 ?
CYP2C9 inh: -10; CYP2C19 activ: 0.9; CYP2C9 activ: 1.1; CYP2C19 inh: 10

How did Cc1ccc(N/C=C(/C#N)c2ccsc2)cc1 do in these assays?
CYP2C9 inh: 33; sEH activator: 10; sEH inh: -10; CYP2C19 activ: 0.4; CYP2C9 activ: 0.7; CYP2C19 inh: 64*

How did CC1=NN(/C(=N\c2nnc(C)s2)Nc2ccc(C(C)(C)C)cc2)[C@H](c2ccc(C)cc2)S1 do in these assays?
sEH activator: 11; sEH inh: -7

How did Cc1ccc(Cl)cc1N1CCN(C(=O)c2cn(C)c(=O)c3c2c2ccccc2n3C)CC1 do in these assays?
CYP2C9 inh: 96*; sEH activator: -5; sEH inh: 6; CYP2C19 activ: 0.1; CYP2C9 activ: 0; CYP2C19 inh: 86*

What do the screens show for `CCOC(=O)c1cnn(CC2CCCCC2)c1N`?
CYP2C9 inh: 92*; CYP2C19 activ: 0.4; CYP2C9 activ: 0.1; CYP2C19 inh: 60*

How did COc1ccc(S(=O)(=O)N(C)CC(=O)Nc2ccc3c(c2)OCO3)cc1 do in these assays?
CYP2C9 inh: 54*; sEH activator: -11; sEH inh: 12; CYP2C19 activ: 0.4; CYP2C9 activ: 0.5; CYP2C19 inh: 61*

Results for O=C(Cc1ccccc1)NCCc1cccc(Cl)c1 ?
CYP2C9 inh: 48; sEH activator: -13; sEH inh: 13; CYP2C19 activ: 0.3; CYP2C9 activ: 0.5; CYP2C19 inh: 71*

Results for O=C(Nc1cccc(O)c1)c1cc(S(=O)(=O)N2CCCC2)ccc1Cl ?
CYP2C9 inh: 82*; sEH activator: -14; sEH inh: 16; CYP2C19 activ: 0.5; CYP2C9 activ: 0.2; CYP2C19 inh: 46

Results for O=C(O)C1[C@H]2C(=O)N(C3CCCC3)C[C@]23C=C[C@H]1O3 (stereo partly drawn) ?
CYP2C9 inh: 4; sEH activator: 8; sEH inh: -8; CYP2C19 activ: 1; CYP2C9 activ: 1; CYP2C19 inh: 3

What do the screens show for `COc1cc(C(=O)Nc2cc(C(F)(F)F)ccc2Cl)cc(OC)c1OC`?
CYP2C9 inh: 20; sEH activator: -7; sEH inh: 9; CYP2C19 activ: 0.9; CYP2C9 activ: 0.8; CYP2C19 inh: 12

How did CCOc1cc(S(=O)(=O)NCc2cccs2)ccc1Cl do in these assays?
CYP2C9 inh: -64; sEH activator: 6; sEH inh: -8; CYP2C19 activ: 0.5; CYP2C9 activ: 1.6; CYP2C19 inh: 49

Results for Cc1csc(NC(=O)c2ccc(C)c(S(=O)(=O)N3CCCCC3)c2)n1 ?
CYP2C9 inh: 27; sEH activator: -9; sEH inh: 8; CYP2C19 activ: 0.9; CYP2C9 activ: 0.7; CYP2C19 inh: 14

What do the screens show for `Cc1ccc(/C=N/NC(=O)c2c[nH]c3ccccc23)s1`?
CYP2C9 inh: 14; sEH activator: -6; sEH inh: 8; CYP2C19 activ: 0.8; CYP2C9 activ: 0.9; CYP2C19 inh: 19

Results for O=S(=O)(NCc1ccc2c(c1)OCO2)c1cccc2cccnc12 ?
CYP2C9 inh: -170; sEH activator: 4; sEH inh: -4; CYP2C19 activ: 0.4; CYP2C9 activ: 2.7*; CYP2C19 inh: 64*

How did C=CCN(CC=C)C(=S)Nc1ccccc1 do in these assays?
CYP2C9 inh: 4; sEH activator: 10; sEH inh: -10; CYP2C19 activ: 0.8; CYP2C9 activ: 1; CYP2C19 inh: 24

How did CO/N=C(\c1nonc1N)N1CCN(c2ccc(Cl)cc2[N+](=O)[O-])CC1 do in these assays?
CYP2C9 inh: 76*; sEH activator: -2; sEH inh: 1; CYP2C19 activ: 0.2; CYP2C9 activ: 0.2; CYP2C19 inh: 77*

What do the screens show for `CS(=O)(=O)N(CCc1ccccc1)CC(=O)NCc1ccncc1`?
CYP2C9 inh: 99*; sEH activator: -10; sEH inh: 8; CYP2C19 activ: 0; CYP2C9 activ: 0; CYP2C19 inh: 100*

Results for CC(C)C(c1nnnn1Cc1ccccc1)N1CCN(Cc2ccc3c(c2)OCO3)CC1 (stereo not drawn) ?
CYP2C9 inh: 68*; CYP2C19 activ: 0.1; CYP2C9 activ: 0.3; CYP2C19 inh: 92*

What do the screens show for `O=C(NCc1cccs1)C1CCCN1C(=O)Nc1ccccc1` (stereo not drawn)?
CYP2C9 inh: 10; sEH activator: 4; sEH inh: -3; CYP2C19 activ: 0.9; CYP2C9 activ: 0.9; CYP2C19 inh: 14

What do the screens show for `O=C(NCc1ccco1)[C@@H]1CCCN1C(=O)c1cccs1`?
CYP2C9 inh: 2; sEH activator: 15; sEH inh: -12; CYP2C19 activ: 0.9; CYP2C9 activ: 1; CYP2C19 inh: 10

What do the screens show for `Cc1ccc(S(=O)(=O)N2CCCC(C(=O)NCCc3ccc4c(c3)OCO4)C2)cc1` (stereo not drawn)?
CYP2C9 inh: 36; sEH activator: -37; sEH inh: 37; CYP2C19 activ: 0.5; CYP2C9 activ: 0.6; CYP2C19 inh: 49

What do the screens show for `Cc1cccc(C)c1OCC(=O)Nc1ncn[nH]1`?
CYP2C9 inh: 1; sEH activator: 8; sEH inh: -10; CYP2C19 activ: 0.4; CYP2C9 activ: 1; CYP2C19 inh: 63*

Results for Oc1ccc(CNC2CCCCC2)cc1 ?
CYP2C9 inh: -13; CYP2C19 activ: 1; CYP2C9 activ: 1.1; CYP2C19 inh: -4

How did COc1ccc(C(=O)Nc2cc(C(F)(F)F)ccc2Cl)cc1OC do in these assays?
CYP2C9 inh: -147; sEH activator: 11; sEH inh: -7; CYP2C19 activ: 1; CYP2C9 activ: 2.5*; CYP2C19 inh: 3

How did COc1ccc(-n2nc(C(=O)Nc3ccc4c(c3)OCO4)c3ccccc3c2=O)cc1 do in these assays?
CYP2C9 inh: 79*; CYP2C19 activ: 0.9; CYP2C9 activ: 0.2; CYP2C19 inh: 14

What do the screens show for `COc1cc(-c2cc(C(F)(F)F)n3ncc(C(=O)O)c3n2)cc(OC)c1OC`?
CYP2C9 inh: 33; sEH activator: 9; sEH inh: -12; CYP2C19 activ: 0.7; CYP2C9 activ: 0.7; CYP2C19 inh: 26
